# Reference: the supplement of paper PMC4466140
# Target: AgAbp1
# Assay: SPOT peptide array binding signal intensity (averaged, normalized) (arbitrary units (background-subtracted, floor 0; scale differs between SH3 domains)); higher = stronger binding of the SH3 domain to the peptide
# Method: (§1)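 GST-tagged SH3 domains from S. cerevisiae (Sc), A. gossypii (Ag), C. albicans (Ca) and S. pombe (Sp) were incubated at 10 ug/ml overnight at 4 C on cellulose SPOT membranes carrying 292 synthetic 15-mer peptides mined from the S. cerevisiae proteome (cysteines replaced by serines). Binding was detected with anti-GST antibody, HRP secondary and chemiluminescence, quantified with Genespotter, and reported as normalized spot intensities averaged over biological replicates.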
row,Binder,SPOT peptide array binding signal intensity
1,LASNSPPVYPKRIRH,45
2,ALKQKKIPPPFKPHL,43.5

# Target: AgBbc1
# Assay: as above
# Method: as §1
row,Binder,SPOT peptide array binding signal intensity
1,LASNSPPVYPKRIRH,18.2
2,ALKQKKIPPPFKPHL,≤ 0

# Target: AgBem1-D1
# Assay: as above
# Method: as §1
row,Binder,SPOT peptide array binding signal intensity
1,LASNSPPVYPKRIRH,≤ 0
2,ALKQKKIPPPFKPHL,4

# Target: AgBzz1-D1
# Assay: as above
# Method: as §1
row,Binder,SPOT peptide array binding signal intensity
1,LASNSPPVYPKRIRH,59
2,ALKQKKIPPPFKPHL,43

# Target: AgBzz1-D2
# Assay: as above
# Method: as §1
row,Binder,SPOT peptide array binding signal intensity
1,LASNSPPVYPKRIRH,6
2,ALKQKKIPPPFKPHL,22

# Target: AgCyk3
# Assay: as above
# Method: as §1
row,Binder,SPOT peptide array binding signal intensity
1,LASNSPPVYPKRIRH,≤ 0
2,ALKQKKIPPPFKPHL,≤ 0

# Target: AgFus1
# Assay: as above
# Method: as §1
row,Binder,SPOT peptide array binding signal intensity
1,LASNSPPVYPKRIRH,≤ 0
2,ALKQKKIPPPFKPHL,≤ 0

# Target: AgHof1
# Assay: as above
# Method: as §1
row,Binder,SPOT peptide array binding signal intensity
1,LASNSPPVYPKRIRH,≤ 0
2,ALKQKKIPPPFKPHL,7.5

# Target: AgHse1
# Assay: as above
# Method: as §1
row,Binder,SPOT peptide array binding signal intensity
1,LASNSPPVYPKRIRH,3.5
2,ALKQKKIPPPFKPHL,≤ 0

# Target: AgLsb1
# Assay: as above
# Method: as §1
row,Binder,SPOT peptide array binding signal intensity
1,LASNSPPVYPKRIRH,2.5
2,ALKQKKIPPPFKPHL,≤ 0

# Target: AgLsb4
# Assay: as above
# Method: as §1
row,Binder,SPOT peptide array binding signal intensity
1,LASNSPPVYPKRIRH,196
2,ALKQKKIPPPFKPHL,≤ 0

# Target: AgMyo5
# Assay: as above
# Method: as §1
row,Binder,SPOT peptide array binding signal intensity
1,LASNSPPVYPKRIRH,≤ 0
2,ALKQKKIPPPFKPHL,≤ 0

# Target: AgNbp2
# Assay: as above
# Method: as §1
row,Binder,SPOT peptide array binding signal intensity
1,LASNSPPVYPKRIRH,≤ 0
2,ALKQKKIPPPFKPHL,≤ 0

# Target: AgRvs167
# Assay: as above
# Method: as §1
row,Binder,SPOT peptide array binding signal intensity
1,LASNSPPVYPKRIRH,4.17
2,ALKQKKIPPPFKPHL,≤ 0

# Target: AgSho1
# Assay: as above
# Method: as §1
row,Binder,SPOT peptide array binding signal intensity
1,LASNSPPVYPKRIRH,≤ 0
2,ALKQKKIPPPFKPHL,≤ 0

# Target: AgSla1-D1-D2
# Assay: as above
# Method: as §1
row,Binder,SPOT peptide array binding signal intensity
1,LASNSPPVYPKRIRH,2
2,ALKQKKIPPPFKPHL,≤ 0

# Target: AgSla1-D3
# Assay: as above
# Method: as §1
row,Binder,SPOT peptide array binding signal intensity
1,LASNSPPVYPKRIRH,≤ 0
2,ALKQKKIPPPFKPHL,2.5

# Target: CaAbp1-D1
# Assay: as above
# Method: as §1
row,Binder,SPOT peptide array binding signal intensity
1,LASNSPPVYPKRIRH,93
2,ALKQKKIPPPFKPHL,938

# Target: CaAbp1-D2
# Assay: as above
# Method: as §1
row,Binder,SPOT peptide array binding signal intensity
1,LASNSPPVYPKRIRH,47.5
2,ALKQKKIPPPFKPHL,984

# Target: CaBbc1
# Assay: as above
# Method: as §1
row,Binder,SPOT peptide array binding signal intensity
1,LASNSPPVYPKRIRH,400
2,ALKQKKIPPPFKPHL,≤ 0

# Target: CaBem1-D1
# Assay: as above
# Method: as §1
row,Binder,SPOT peptide array binding signal intensity
1,LASNSPPVYPKRIRH,6
2,ALKQKKIPPPFKPHL,2

# Target: CaBzz1-D1
# Assay: as above
# Method: as §1
row,Binder,SPOT peptide array binding signal intensity
1,LASNSPPVYPKRIRH,165
2,ALKQKKIPPPFKPHL,589

# Target: CaBzz1-D2
# Assay: as above
# Method: as §1
row,Binder,SPOT peptide array binding signal intensity
1,LASNSPPVYPKRIRH,44.8
2,ALKQKKIPPPFKPHL,205

# Target: CaCyk3
# Assay: as above
# Method: as §1
row,Binder,SPOT peptide array binding signal intensity
1,LASNSPPVYPKRIRH,≤ 0
2,ALKQKKIPPPFKPHL,≤ 0

# Target: CaFus1
# Assay: as above
# Method: as §1
row,Binder,SPOT peptide array binding signal intensity
1,LASNSPPVYPKRIRH,≤ 0
2,ALKQKKIPPPFKPHL,19.5

# Target: CaHof1
# Assay: as above
# Method: as §1
row,Binder,SPOT peptide array binding signal intensity
1,LASNSPPVYPKRIRH,0.25
2,ALKQKKIPPPFKPHL,0.5

# Target: CaHse1
# Assay: as above
# Method: as §1
row,Binder,SPOT peptide array binding signal intensity
1,LASNSPPVYPKRIRH,≤ 0
2,ALKQKKIPPPFKPHL,0.5

# Target: CaLsb1
# Assay: as above
# Method: as §1
row,Binder,SPOT peptide array binding signal intensity
1,LASNSPPVYPKRIRH,≤ 0
2,ALKQKKIPPPFKPHL,≤ 0

# Target: CaLsb4
# Assay: as above
# Method: as §1
row,Binder,SPOT peptide array binding signal intensity
1,LASNSPPVYPKRIRH,771
2,ALKQKKIPPPFKPHL,≤ 0

# Target: CaMyo5
# Assay: as above
# Method: as §1
row,Binder,SPOT peptide array binding signal intensity
1,LASNSPPVYPKRIRH,≤ 0
2,ALKQKKIPPPFKPHL,0.5

# Target: CaNbp2
# Assay: as above
# Method: as §1
row,Binder,SPOT peptide array binding signal intensity
1,LASNSPPVYPKRIRH,≤ 0

# Target: CaRvs167
# Assay: as above
# Method: as §1
row,Binder,SPOT peptide array binding signal intensity
1,LASNSPPVYPKRIRH,4.17

# Target: CaRvs167-3
# Assay: as above
# Method: as §1
row,Binder,SPOT peptide array binding signal intensity
1,LASNSPPVYPKRIRH,2.25

# Target: CaSho1
# Assay: as above
# Method: as §1
row,Binder,SPOT peptide array binding signal intensity
1,LASNSPPVYPKRIRH,3

# Target: CaSla1-D1-D2
# Assay: as above
# Method: as §1
row,Binder,SPOT peptide array binding signal intensity
1,LASNSPPVYPKRIRH,56

# Target: CaSla1-D3
# Assay: as above
# Method: as §1
row,Binder,SPOT peptide array binding signal intensity
1,LASNSPPVYPKRIRH,≤ 0

# Target: ScAbp1
# Assay: as above
# Method: as §1
row,Binder,SPOT peptide array binding signal intensity
1,LASNSPPVYPKRIRH,39.5

# Target: ScBbc1
# Assay: as above
# Method: as §1
row,Binder,SPOT peptide array binding signal intensity
1,LASNSPPVYPKRIRH,16.8

# Target: ScBem1-D1
# Assay: as above
# Method: as §1
row,Binder,SPOT peptide array binding signal intensity
1,LASNSPPVYPKRIRH,≤ 0

# Target: ScBzz1-D1
# Assay: as above
# Method: as §1
row,Binder,SPOT peptide array binding signal intensity
1,LASNSPPVYPKRIRH,≤ 0

# Target: ScBzz1-D2
# Assay: as above
# Method: as §1
row,Binder,SPOT peptide array binding signal intensity
1,LASNSPPVYPKRIRH,19

# Target: ScCyk3
# Assay: as above
# Method: as §1
row,Binder,SPOT peptide array binding signal intensity
1,LASNSPPVYPKRIRH,1

# Target: ScFus1
# Assay: as above
# Method: as §1
row,Binder,SPOT peptide array binding signal intensity
1,LASNSPPVYPKRIRH,≤ 0

# Target: ScHof1
# Assay: as above
# Method: as §1
row,Binder,SPOT peptide array binding signal intensity
1,LASNSPPVYPKRIRH,0.75

# Target: ScHse1
# Assay: as above
# Method: as §1
row,Binder,SPOT peptide array binding signal intensity
1,LASNSPPVYPKRIRH,≤ 0

# Target: ScLsb1
# Assay: as above
# Method: as §1
row,Binder,SPOT peptide array binding signal intensity
1,LASNSPPVYPKRIRH,46.5

# Target: ScLsb2
# Assay: as above
# Method: as §1
row,Binder,SPOT peptide array binding signal intensity
1,LASNSPPVYPKRIRH,10

# Target: ScLsb3
# Assay: as above
# Method: as §1
row,Binder,SPOT peptide array binding signal intensity
1,LASNSPPVYPKRIRH,1560

# Target: ScLsb4
# Assay: as above
# Method: as §1
row,Binder,SPOT peptide array binding signal intensity
1,LASNSPPVYPKRIRH,45.5

# Target: ScMyo3
# Assay: as above
# Method: as §1
row,Binder,SPOT peptide array binding signal intensity
1,LASNSPPVYPKRIRH,≤ 0

# Target: ScMyo5
# Assay: as above
# Method: as §1
row,Binder,SPOT peptide array binding signal intensity
1,LASNSPPVYPKRIRH,≤ 0

# Target: ScNbp2
# Assay: as above
# Method: as §1
row,Binder,SPOT peptide array binding signal intensity
1,LASNSPPVYPKRIRH,≤ 0

# Target: ScPex13
# Assay: as above
# Method: as §1
row,Binder,SPOT peptide array binding signal intensity
1,LASNSPPVYPKRIRH,56.5

# Target: ScRvs167
# Assay: as above
# Method: as §1
row,Binder,SPOT peptide array binding signal intensity
1,LASNSPPVYPKRIRH,7.67

# Target: ScSho1
# Assay: as above
# Method: as §1
row,Binder,SPOT peptide array binding signal intensity
1,LASNSPPVYPKRIRH,27.5

# Target: ScSla1-D1-D2
# Assay: as above
# Method: as §1
row,Binder,SPOT peptide array binding signal intensity
1,LASNSPPVYPKRIRH,11

# Target: ScSla1-D3
# Assay: as above
# Method: as §1
row,Binder,SPOT peptide array binding signal intensity
1,LASNSPPVYPKRIRH,≤ 0

# Target: SpAbp1-D1
# Assay: as above
# Method: as §1
row,Binder,SPOT peptide array binding signal intensity
1,LASNSPPVYPKRIRH,18.5

# Target: SpBbc1
# Assay: as above
# Method: as §1
row,Binder,SPOT peptide array binding signal intensity
1,LASNSPPVYPKRIRH,≤ 0

# Target: SpBzz1-D1
# Assay: as above
# Method: as §1
row,Binder,SPOT peptide array binding signal intensity
1,LASNSPPVYPKRIRH,248

# Target: SpBzz1-D2
# Assay: as above
# Method: as §1
row,Binder,SPOT peptide array binding signal intensity
1,LASNSPPVYPKRIRH,≤ 0

# Target: SpCyk3
# Assay: as above
# Method: as §1
row,Binder,SPOT peptide array binding signal intensity
1,LASNSPPVYPKRIRH,≤ 0

# Target: SpHof1
# Assay: as above
# Method: as §1
row,Binder,SPOT peptide array binding signal intensity
1,LASNSPPVYPKRIRH,1.5

# Target: SpHof1-2
# Assay: as above
# Method: as §1
row,Binder,SPOT peptide array binding signal intensity
1,LASNSPPVYPKRIRH,1

# Target: SpHof1-3
# Assay: as above
# Method: as §1
row,Binder,SPOT peptide array binding signal intensity
1,LASNSPPVYPKRIRH,2.75

# Target: SpHse1
# Assay: as above
# Method: as §1
row,Binder,SPOT peptide array binding signal intensity
1,LASNSPPVYPKRIRH,≤ 0

# Target: SpLsb1
# Assay: as above
# Method: as §1
row,Binder,SPOT peptide array binding signal intensity
1,LASNSPPVYPKRIRH,257

# Target: SpLsb4
# Assay: as above
# Method: as §1
row,Binder,SPOT peptide array binding signal intensity
1,LASNSPPVYPKRIRH,1810

# Target: SpMyo1
# Assay: as above
# Method: as §1
row,Binder,SPOT peptide array binding signal intensity
1,LASNSPPVYPKRIRH,≤ 0

# Target: SpNbp2
# Assay: as above
# Method: as §1
row,Binder,SPOT peptide array binding signal intensity
1,LASNSPPVYPKRIRH,0.5

# Target: SpPex13
# Assay: as above
# Method: as §1
row,Binder,SPOT peptide array binding signal intensity
1,LASNSPPVYPKRIRH,≤ 0

# Target: SpRvs167
# Assay: as above
# Method: as §1
row,Binder,SPOT peptide array binding signal intensity
1,LASNSPPVYPKRIRH,3.5

# Target: SpSla1-D1-D2
# Assay: as above
# Method: as §1
row,Binder,SPOT peptide array binding signal intensity
1,LASNSPPVYPKRIRH,≤ 0

# Target: SpSla1-D3
# Assay: as above
# Method: as §1
row,Binder,SPOT peptide array binding signal intensity
1,LASNSPPVYPKRIRH,≤ 0
